Compound activity from PubChem BioAssay.
An excerpt weighted towards active compounds, which were near 0.5% of everything screened.
E coli growth-1 = blocks Escherichia coli growth; OD600, 23 h; stronger effect = lower value; OD600 absorbance (no concentration beside the values); 0.21% of 330,000 active; AID 1053175;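 active = OD600 absorbance below the run mean of sample wells minus 3.6 SD, in any replicate, cut at about 0.56 in these data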
E coli growth-2 = reduces bacterial viability in AddAB counter-screen; E. coli V3065 growth, OD600 absorbance, 18 h; inhibition, % at 11.9 µM; 0.27% of 330,000 active; AID 449728;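 active = inhibition above the campaign's mean inhibition across all tested compounds plus 3 SD, cut at about 9.9% in these data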;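 note: uninfected addAB+ strain grown without phage in ampicillin broth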
AddAB inh = less growth of phage-infected E. coli with AddAB; E. coli expressing H. pylori AddAB, absorbance growth; inhibition, % at 11.9 µM; 0.29% of 330,000 active; in the data active = inhibition above about 12%
phage Ecoli inh = E. coli growth loss with phage present | growth absorbance | inhibition, % at 11.9 µM | 0.26% of 360,000 active; in the data active = inhibition above about 11%
Tat transport = blocks Tat-dependent protein export in E. coli; E. coli MC4100 TorA-mCherry Tat export, fluorescence; inhibition, % at 10 µM; 0.036% of 340,000 active;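 active = mean replicate inhibition at least 50% and at least half of replicates individually reaching 50%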;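 note: exported cargo escapes ClpAP degradation while cytoplasmic cargo is degraded and loses fluorescence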
Of the large screens only hits and unclear results are named; the others gave an inactive call.

Cc1ccc(CCNC(=O)c2cc(S(=O)(=O)N3CCOCC3)cn2C)cc1	none
COc1ccc(CCNC(=O)CC(NC(=O)c2ccccc2Cl)c2ccccc2)cc1 (stereo not drawn)	none
CCOc1ccc(C2Nc3cccc4cccc(c34)N2)cc1OC	E coli growth-1 0.555
S=C1NCC(CC2CCCCC2)N1CC1CCCCC1 (stereo not drawn)	none (no result: E coli growth-2, AddAB inh, phage Ecoli inh, Tat transport)
Cn1nc(-c2ccc(Cl)cc2)nc2c(=O)n(C)c(=O)nc1-2	E coli growth-1 0.48 (no result: phage Ecoli inh)
Cn1nnnc1SCC1=C(C(=O)O)N2C(=O)C(NC(=O)C3CC3c3ccccc3)C2SC1 (stereo not drawn)	none
C[C@@H](CN1CCC[C@H]1CN1C(N)=NC[C@@H]1Cc1ccccc1)N1C[C@@H](Cc2ccccc2)N(CCc2ccc(Cl)c(Cl)c2)C1=N	Tat transport 65.8 (no result: E coli growth-1, phage Ecoli inh)
Cc1ccc(-c2cc(C(=O)Nc3ccncc3)c3ccccc3n2)cc1	none
Cc1cc(C(F)F)nn1CC(=O)NC1C(=O)N2C(C(=O)O)=C(CSc3nnnn3C)CSC12 (stereo not drawn)	E coli growth-1 0.187
c1ccc(CC2CNCCN2CC2(c3ccccc3)CC2)cc1 (stereo not drawn)	none (no result: E coli growth-2, AddAB inh, phage Ecoli inh, Tat transport)
CC(C(=O)NC1C(=O)N2C(C(=O)O)=C(CSc3nnnn3C)CSC12)n1cc(Br)cn1 (stereo not drawn)	E coli growth-1 0.508
Nc1nc(Nc2cccc(F)c2)nc2ccccc12	E coli growth-1 0.466
CC1CN(C(C)CO)C(=O)c2cccc(NC(=O)CCC(F)(F)F)c2OC1CN(C)S(=O)(=O)c1cccs1 (stereo not drawn)	none (no result: E coli growth-2, AddAB inh, phage Ecoli inh, Tat transport)
CCC[C@@H](CN1CCC[C@H]1CN1C(N)=NC[C@H]1CC(C)C)N1C[C@@H](Cc2ccccc2)N(CCCC2CCCC2)C1=N	E coli growth-1 0.268
C#CCOC1CC(n2ccc(NC(=O)c3ccccc3)nc2=O)OC1CO (stereo not drawn)	none (no result: E coli growth-2, AddAB inh, phage Ecoli inh, Tat transport)
Cc1nn(C(C)C(=O)NC2C(=O)N3C(C(=O)O)=C(CSc4nnnn4C)CSC23)cc1Cl (stereo not drawn)	E coli growth-1 0.431
O=C(NC(=Cc1ccc(Br)cc1)C(=O)N1CCOCC1)c1cccs1	none (no result: E coli growth-2, AddAB inh, phage Ecoli inh, Tat transport)
NC(CO)C(=O)NNCc1ccc(O)c(O)c1O (stereo not drawn)	E coli growth-2 12.9 (no result: E coli growth-1)
c1ccc2c(c1)CCC2=NNc1nc2ccccc2[nH]1	E coli growth-1 0.464 (no result: E coli growth-2, AddAB inh, phage Ecoli inh, Tat transport)
CN(C)CCn1nnnc1SCC1=C(C(=O)O)N2C(=O)C(NC(=O)Cc3csc(N)n3)C2SC1 (stereo not drawn)	E coli growth-1 0.0615 (no result: E coli growth-2, AddAB inh, phage Ecoli inh, Tat transport)
CCCC(CN1CCCC1CN1C(N)=NCC1Cc1ccccc1)N1CC(C(C)CC)N(CCc2ccc(Cl)c(Cl)c2)C1=N (stereo not drawn)	E coli growth-1 0.338 (no result: E coli growth-2, AddAB inh, phage Ecoli inh, Tat transport)
CCC[C@@H](CN1CCC[C@H]1CN1C(N)=NC[C@H]1CC(C)C)N1C[C@@H](Cc2ccccc2)N(CCc2ccc(Cl)c(Cl)c2)C1=N	E coli growth-1 0.0585
CCC(C)[C@H](NC(=O)N1CCCCCC1)C(=O)O (stereo partly drawn)	none
CCCC(CN1CCCC1CN1C(N)=NCC1Cc1ccccc1)N1CC(Cc2ccccc2)N(CCc2ccc(Cl)c(Cl)c2)C1=N (stereo not drawn)	E coli growth-1 0.0615 (no result: E coli growth-2, AddAB inh, phage Ecoli inh, Tat transport)
O=[N+]([O-])/C=C/c1cc2ccccc2[nH]1	E coli growth-1 0.5
COC(=O)[C@]12C(=O)NCC(CN1c1ccc(C(F)(F)F)cc1)N2C	none (no result: E coli growth-2, AddAB inh, phage Ecoli inh, Tat transport)
C#Cc1ccc(C2C=C(C(=O)NCc3ccccc3)OC(OCc3ccc(CO)cc3)C2)cc1 (stereo not drawn)	none (no result: E coli growth-2, AddAB inh, phage Ecoli inh, Tat transport)
Cc1nccn1CCc1n[nH]c(=S)n1Cc1ccccc1	none
CC1CN(C(C)CO)C(=O)c2cc(NC(=O)C3CC3)ccc2OC1CN(C)C (stereo not drawn)	none (no result: E coli growth-2, AddAB inh, phage Ecoli inh, Tat transport)
Cc1ccccc1CNC(=O)c1ccccc1C	none
O=c1cc(CSc2nnc(Nc3ccccc3)s2)nc2sccn12	none
CN(C)S(=O)(=O)c1ccc(NC(=O)c2ccc(Br)o2)cc1	E coli growth-2 9.8 (no result: phage Ecoli inh)
CC(C)CCOC(=O)C1C2C=C[C@]3(CN(Cc4cccs4)C(=O)C13)O2 (stereo partly drawn)	none (no result: E coli growth-2, AddAB inh, phage Ecoli inh, Tat transport)
Cc1cn(C2CC(N=[N+]=[N-])C(CO)O2)c(=O)[nH]c1=O (stereo not drawn)	E coli growth-1 0.062 (no result: E coli growth-2, AddAB inh, phage Ecoli inh, Tat transport)
Cc1noc(C)c1COC(=O)c1cccc(S(=O)(=O)N2CCOCC2)c1	Tat transport 53.3
Cc1ccc(Nc2c(-c3ccccn3)nc3cccc(C)n23)cc1	E coli growth-1 0.278
